The full ranking holds about 33,000 sequences; the median of “E-score (-0.5 to 0.5)” is about -8e-05, and the highest 2% start at about 0.23. The sample holds the highest values, similar sequences and a random draw of the others, so the mix is not that of the screen.
biological target: T1, Nrg2 (UniProt P38082); assay: PBM E-score (8-mer binding enrichment) (E-score (-0.5 to 0.5)); higher = stronger / more preferred TF binding; details: protein concentration: 100 nM; construct: GST-full length
T1 sequence: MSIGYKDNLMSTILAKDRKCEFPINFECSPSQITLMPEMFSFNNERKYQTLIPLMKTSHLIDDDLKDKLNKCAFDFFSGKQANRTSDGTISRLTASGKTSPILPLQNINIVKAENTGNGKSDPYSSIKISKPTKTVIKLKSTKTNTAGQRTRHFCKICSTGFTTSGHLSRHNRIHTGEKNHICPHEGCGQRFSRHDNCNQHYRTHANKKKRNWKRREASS
Outline: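 Each ungapped eight-base word and its reverse complement, pooled, received an E-score from the Universal PBM Analysis Suite. Underlying scans, normalised with masliner, recorded fluorescent anti-GST bound to GST-tagged yeast transcription factors. These were applied at about 100-200 nM to universal all-10-mer Agilent arrays double-stranded by primer extension.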

| Sequence | PBM E-score |
| --- | --- |
| GCTGATAC | -0.0795 |
| AGAGGACG | -0.0944 |
| GATTAGAC | 0.0407 |
| AACACTAT | 0.252 |
| CAGTATGA | 0.178 |
| ACCCGCGT | -0.119 |
| ATTGTTTC | 0.256 |
| AATTCAGG | 0.336 |
| ATTATCGA | -0.00721 |
| ACGGACCT | 0.17 |
| CGCTTGAA | 0.263 |
| CTGCACGA | 0.0401 |
| CCCAATAG | 0.00098 |
| CAGGGACG | 0.306 |
| GACTACGC | -0.187 |
| ACCCTGCT | 0.0589 |
| TAGGGATA | 0.134 |
| GACAAAAA | 0.0692 |
| ACCAACAT | 0.0787 |
| TAGAGATA | 0.0396 |
| AGAATCAT | 0.0757 |
| ACCGCAAG | 0.00329 |
| GGGGACCA | 0.0565 |
| AAATAGAC | 0.165 |
| CAGCAATC | 0.0368 |

| Sequence | PBM E-score |
| --- | --- |
| GGATACAC | -0.0641 |
| AATAAGAG | 0.115 |
| ATAAATAT | 0.245 |
| GACCCTCC | 0.16 |
| AGTGCAAG | 0.156 |
| AACAAAGG | 0.0899 |
| CAGCCAGC | -0.115 |
| TCAAAGAA | -0.123 |
| CAAGCGGC | 0.0964 |
| AAGCTAAT | 0.11 |
| GAGTCTCC | -0.178 |
| TCTACGCA | 0.0696 |
| ATAATCGG | 0.246 |
| AACAAATG | 0.0558 |
| ATCCCTGG | 0.302 |
| TGTGAGAA | 0.183 |
| ATCGCGCG | 0.241 |
| CAAAGCAA | 0.265 |
| CTCAACCC | 0.00526 |
| CCGCGCTC | 0.0292 |
| CGCGCACC | 0.14 |
| AGAATCAA | 0.103 |
| CATCTGTC | -0.0868 |
| ATAGGACA | -0.118 |
| GACAACCA | 0.122 |

| Sequence | PBM E-score |
| --- | --- |
| ACAGGGAA | 0.0579 |
| CGCTACTA | 0.234 |
| CGCAAAAA | 0.141 |
| CTGAACGA | -0.166 |
| ACTAACGA | 0.00448 |
| CCGCCCGA | 0.148 |
| ATTGATTG | 0.142 |
| GGACATCA | 0.0631 |
| CCTTGCTC | 0.0643 |
| GCCGCAAA | 0.157 |
| GCAGGGCC | 0.101 |
| ATGCGCAC | 0.142 |
| CGAACAAC | 0.152 |
| ATCCAGGC | 0.0212 |
| ACTTTAAG | 0.243 |
| ACGCGAAA | 0.242 |
| CGGTGAAG | -0.222 |
| AGTAAGAG | -0.0249 |
| ATGGTGTA | -0.0203 |
| GGGAGAAC | -0.189 |
| GACAGACA | 0.248 |
| CTATTTCC | 0.255 |
| AGTCTGAG | -0.319 |
| AATGGCCG | -0.134 |
| ACAGCTCC | -0.0601 |

| Sequence | PBM E-score |
| --- | --- |
| ACAACGGA | 0.242 |
| CGAACAAA | 0.279 |
| AAACAGTG | 0.167 |
| GACCCTGA | 0.389 |
| AATTCTAG | -0.027 |
| AGGGTCCC | 0.397 |
| GCGCGCAC | 0.165 |
| ATTAAAAC | 0.241 |
| TCCCTGAA | 0.25 |
| AACGGATT | 0.148 |
| CATTTTCC | 0.0879 |
| TAACCGAA | -0.0477 |
| CACAGGCA | 0.0159 |
| GCCGCGCC | -0.0901 |
| ACGTTGAC | -0.00444 |
| CACGGGCA | -0.102 |
| CGACATCA | 0.0768 |
| AATACCTA | 0.144 |
| ATGGCAGG | 0.12 |
| ATGAAGTC | -0.0277 |
| ATTAGTAA | 0.245 |
| CGAAGACC | 0.0649 |
| CATTTGAA | 0.0105 |
| AACTTATG | -0.0218 |
| CAATATTC | 0.0479 |

| Sequence | PBM E-score |
| --- | --- |
| CACGTCCA | -0.177 |
| CCGTCCGA | -0.257 |
| AGAGTTGA | -0.073 |
| GTGTATTA | 0.233 |
| GACTCACA | 0.0103 |
| ACTACAGC | -0.271 |
| ATAGTAAT | 0.234 |
| AATACAAG | 0.296 |
| GACTGTTA | -0.0515 |
| ATGGTGGA | -0.0629 |
| CGATATAA | 0.244 |
| GCAATACC | 0.176 |
| CAGGGATA | 0.286 |
| AGCTAGCA | -0.191 |
| AGCTATAC | -0.101 |
| AACTAATA | 0.354 |
| AATCGGAA | 0.242 |
| CGCAGTGA | -0.0744 |
| TATCGGAA | 0.0162 |
| CCCGCCAA | -0.175 |
| AGGTGTAC | -0.145 |
| ACCTCGAG | 0.281 |
| ATGGCCTA | 0.00552 |
| TGAGTCAA | 0.0756 |
| CAATGATA | 0.128 |

| Sequence | PBM E-score |
| --- | --- |
| CTTCGTTC | -0.00176 |
| ATCATAGG | -0.0259 |
| CTCCCTTA | -0.202 |
| GGAACTCA | -0.0697 |
| CTCGGCAC | 0.0273 |
| ATACCTTC | -0.0248 |
| AATTAAAA | 0.126 |
| ACCACACG | -0.034 |
| AAGATACA | 0.171 |
| CAACGGTG | -0.187 |
| TCTTTGAA | -0.105 |
| AGATCTAT | -0.0448 |
| ATAGAAGA | -0.158 |
| GTAAATCA | 0.24 |
| CCGCCAGA | -0.0239 |
| GACAGTGA | 0.0197 |
| CTACAATA | 0.00041 |
| CAAATCTA | 0.101 |
| AAAGGAAA | 0.0754 |
| AGTATATG | 0.129 |
| TATTAATA | 0.152 |
| GCATTCCC | -0.0654 |
| CAGAAAGG | 0.0423 |
| GTAGTGGA | 0.152 |
| ACCGCATA | 0.0956 |

| Sequence | PBM E-score |
| --- | --- |
| CAGATCAG | 0.194 |
| AAGCCACA | -0.101 |
| AGGGACAT | 0.301 |
| GAGGTTTA | -0.00946 |
| CAGTATTA | 0.244 |
| TCCAGAAA | 0.0185 |
| GATTATAC | 0.235 |
| AGTTTCAC | 0.0923 |
| TGCAGAAA | 0.104 |
| ACAGCGCA | 0.00939 |
| ATACAAAC | 0.258 |
| GTCCAGAC | -0.175 |
| CTGCGCGC | 0.306 |
| CGGAACAA | 0.122 |
| ACAGTAGA | 0.138 |
| TGGAACAA | 0.155 |
| ATCTGCGA | 0.0624 |
| GCTCAAGC | -0.0931 |
| AACAATAT | 0.266 |
| GATGCAAA | 0.0177 |
| ACCCTAGT | -0.0371 |
| GAGGCCGA | -0.0441 |
